Screening data as filed in PubChem.
FMDV inh: High Throughput Screening for Foot and Mouth Disease Virus Antivirals | FMDV antiviral cell-based qHTS | Potency, µM (doses to about 57.9 µM), usual class: inhibitors | 410,000 compounds, 1.2% hits | AID 1159524, 2015; calls by dose curve; tested in HEK293T cells; note: read-out not given here; nearly all actives have a fitted effect of over 45% in size
MARV entry inh: qHTS for inhibitors of binding or entry into cells for Marburg Virus | Marburg virus pseudotyped entry inhibition, cell reporter | Potency, µM (doses to about 37.8 µM), actives largely listed as inhibitors | 300,000 compounds, 1.8% hits; calls by dose curve; tested in HEK293 cells
HCMV inh: qHTS Assay for inhibitors of the human cytomegalovirus (HCMV); activity change, negative = inhibition, % at 57.5 µM; AID 1259415, 2018; 410,000 compounds, 4.5% hits; HFF cells, HCMV-luciferase reporter, 72 h; active compounds read low; in the data active = activity change below about -60%; inconclusive = no clear call, values can overlap the other calls; inactive = above about -39%
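Screen run at 2 compound doses on HFFs infected with reporter HCMV, MOI 1 PFU/cell. Luciferase activity from cell lysates at 72 h post infection gave inhibition relative to buffer-only and Salinomycin wells.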
LASV entry inh: qHTS for Inhibitors of binding or entry into cells for Lassa Virus | Lassa virus pseudotype entry inhibition, cell reporter | Potency, µM (series often up to 37.9 µM), actives largely listed as inhibitors | 300,000 compounds, 1.2% hits | AID 540256, 2011; calls by dose curve; tested in HEK293 cells; note: nearly all actives have a fitted effect of over 50% in size
HCV inh: qHTS Assay for Inhibitors of Hepatitis C Virus (HCV); Huh7.5.1 HCVcc-Cre infection, luciferase reporter, 44 h; Potency, µM (series often up to 41.8 µM), usual class: inhibitors; 340,000 compounds, 3.4% hits; AID 651820, 2012; active = well fitted inhibition curve with a large enough effect; inconclusive = small, poorly fitted or top-dose-only effect, or another doubt; inactive = no such curve, though single readings can be large or run the other way
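Luciferase read-out (15 sec integration) after a 15 min room-temperature substrate step quantifies HCVcc-Cre infection. Cells, 1,000 per well, had compound added 4 h post-plating, then virus at ~0.5 moi, and were cultured 44 h.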
Of the large screens only hits and unclear results are named; the others gave an inactive call; ! = not active in a repeat. A selection: hits, their analogues and other compounds. The true share with any hit is near 7.9%.

COc1cccc(Cn2ccn(-c3ccc(F)cc3)c(=O)c2=O)c1	none (no result: MARV entry inh, HCV inh)
Cc1cnc(NC(=O)Nc2ccc(Cl)cc2)s1	HCMV inh -104.4, HCV inh inconclusive (no result: MARV entry inh, LASV entry inh)
CS(=O)(=O)c1ccc2nc(NC(=O)Nc3cccc(Cl)c3)sc2c1	MARV entry inh inconclusive, LASV entry inh inconclusive, HCV inh 11.2µM
CNCCc1ccccn1	none
COc1cccc(CN2C(=O)NC(C)(C3CCN(Cc4cc(F)cc(F)c4)CC3)C2=O)c1OC (stereo not given)	none (no result: MARV entry inh, HCMV inh, LASV entry inh, HCV inh)
COc1ccc(C(=O)Nc2ccc(N3CCCCC3)cc2)cc1Br	HCMV inh inconclusive, LASV entry inh inconclusive, HCV inh inconclusive
CC1CC(C)C[N+](=C2C=C(N3CCCC3)CC(C)(C)C2)C1 (stereo not given)	FMDV inh inconclusive, HCMV inh -102.5, HCV inh 3.55µM (no result: MARV entry inh, LASV entry inh)
CCn1nc(C)c(Br)c1C(=O)Sc1ccccc1Cl	FMDV inh 22.4µM
CC1OC(OC2CC(O)C3(CO)C4C(O)CC5(C)C(C6=CC(=O)OC6)CCC5(O)C4CCC3(O)C2)C(O)C(O)C1O (stereo not given)	FMDV inh inconclusive, HCMV inh -72, HCV inh inconclusive (no result: MARV entry inh, LASV entry inh)
COC(=O)c1ccccc1-c1cc(C)cc2c1OC(CNC(=O)c1cc(C)on1)C2 (stereo not given)	none (no result: MARV entry inh, HCMV inh, LASV entry inh, HCV inh)
O=C(Nc1ccncc1)c1ccc(Cl)c(S(=O)(=O)N2CCCC2)c1	MARV entry inh inconclusive, HCMV inh -71, HCV inh inconclusive
CC(=O)Nc1cccc(/C(C)=N/NC(=O)c2ccc(NS(=O)(=O)c3cccs3)cc2)c1	none
O=C(CCC(=O)c1ccc(Cl)cc1)OCC(=O)c1ccccc1	MARV entry inh inconclusive, HCMV inh -64.8, HCV inh inconclusive
COc1ccc(S(=O)(=O)N(C)C)cc1NCC(=O)Nc1ccc(Br)c(C)c1	MARV entry inh inconclusive, HCMV inh inconclusive, HCV inh 10µM
COc1ccc(C(=O)C2CCCN(Cc3sc(N4CCCC4)nc3Cl)C2)c(OC)c1 (stereo not given)	FMDV inh inconclusive, HCMV inh -72.2, HCV inh inconclusive (no result: MARV entry inh, LASV entry inh)
O=C(O)c1cccc(S(=O)(=O)N2CCN(c3ccccn3)CC2)c1	none
CCC(=O)N1CCc2cc(Br)cc(S(=O)(=O)CCC(=O)Nc3ccc(C)c(C)c3)c21	HCMV inh inconclusive (no result: MARV entry inh, HCV inh)
C=CC[C@H](CC(=O)N(CCO)Cc1ccccc1)C(=O)N[C@@H](COC(=O)[C@@H](CC=C)Cc1ccc(F)cc1)Cc1c[nH]c2ccccc12	FMDV inh inconclusive, HCV inh 22.4µM (no result: MARV entry inh, LASV entry inh)
COc1ccc2nc(SCC(=O)N3CCCCC3)c(C#N)cc2c1	none
CCOC(=O)C(C)N1C(=O)S/C(=C/c2cc(C)n(-c3ccncc3)c2C)C1=O (stereo not given)	HCV inh 10µM (no result: MARV entry inh, LASV entry inh)
CC1(C)Cc2c(c(-c3ccco3)nc3sc4c(NCCCO)ncnc4c23)CO1	FMDV inh inconclusive, HCMV inh -65, HCV inh inconclusive (no result: MARV entry inh, LASV entry inh)
Cc1cc(N2CCN(S(=O)(=O)c3ccc(Br)cc3)CC2)n2ncnc2n1	HCV inh inconclusive
CC(=O)c1ccc(N2CCN(C(=O)CCS(=O)(=O)c3ccc(C)cc3)CC2)cc1	none
CC1CN(S(=O)(=O)c2cc(C(=O)NCCCN3CCCC3=O)ccc2Cl)CC(C)O1 (stereo not given)	FMDV inh inconclusive, MARV entry inh 2.2µM
O=C(NCc1ccccc1)N[C@H]1CC[C@@]23CCCN2C(=O)CCC[C@H]3C1Cc1ccccc1 (stereo not given in full)	none (no result: FMDV inh, MARV entry inh, LASV entry inh, HCV inh)
COc1ccc(C(=O)C=Cc2ccc3c(c2)OCO3)cc1OC	none (no result: MARV entry inh, LASV entry inh, HCV inh)
CN(C)c1ccc(C(=S)NCc2ccco2)cc1	FMDV inh 15.8µM, MARV entry inh inconclusive, LASV entry inh inconclusive
CC1CCN(CCCCOc2ccc(C(=O)c3ccccc3)cc2)CC1	MARV entry inh inconclusive, LASV entry inh 16µM, HCV inh inconclusive
CCN1C(=O)NC(CCc2ccccc2)C(C(C)=O)=C1C (stereo not given)	none (no result: FMDV inh, HCMV inh, LASV entry inh, HCV inh)
Cc1[nH]n(C2=NCCS2)c(=O)c1N=Nc1ccccc1	HCMV inh -61
COc1ccccc1C(=O)N1CCN(C(=O)c2oc3c(C)c(C)ccc3c2C)CC1	none (no result: MARV entry inh, LASV entry inh, HCV inh)
Cc1ccc([N+](=O)[O-])cc1CN1CCN(c2ncc(Cc3ccccc3)cn2)CC1	FMDV inh inconclusive (no result: MARV entry inh, LASV entry inh, HCV inh)
CC(=O)n1cc(Nc2ccccc2C(=O)O)c2ccccc21	none
O=C(c1ccc(F)cc1F)C1CCN(c2ccc([N+](=O)[O-])cn2)CC1	FMDV inh inconclusive, MARV entry inh inconclusive, HCMV inh -77, HCV inh 4.5µM
CCCCCCCCN1C(=O)[C@H](CC(=O)NCCCOC)C[C@@]2(C(=O)OCC)CCCC=C12	none (no result: MARV entry inh, LASV entry inh, HCV inh)
Cc1ccc(C(=O)OCC(=O)N(CC(C)C)c2c(N)n(Cc3ccccc3)c(=O)[nH]c2=O)cc1[N+](=O)[O-]	LASV entry inh inconclusive
Cc1ccc(-n2nnnc2C2CCN(S(=O)(=O)c3ccc(OC(F)(F)F)cc3)CC2)cc1	none (no result: HCV inh)
CCc1c(C)nc2ncnn2c1N1CCN(S(=O)(=O)c2ccc(OC)cc2)CC1	MARV entry inh inconclusive, HCMV inh -72, LASV entry inh inconclusive, HCV inh 1.8µM
O=C(/C=C/Nc1ccc(F)cc1F)c1ccco1	MARV entry inh inconclusive, LASV entry inh inconclusive, HCV inh inconclusive
O=C1CCCC/C=C\C[C@H](CC(=O)N(CCO)Cc2ccccc2)C(=O)NCCO1	HCV inh inconclusive (no result: MARV entry inh, LASV entry inh)
Cc1nn(-c2ccccc2)c(Cl)c1/C=N/Nc1ccc(Cl)c(C(=O)O)c1	FMDV inh 10µM, MARV entry inh 2µM, LASV entry inh inconclusive
CC1(C(=O)NCCc2c[nH]c3ccccc23)CCN1CC1CCCCC1 (stereo not given)	HCMV inh -63.6 (no result: MARV entry inh, LASV entry inh, HCV inh)
CCn1c(NN=O)nc2ccccc21	MARV entry inh inconclusive, HCMV inh -103.3, LASV entry inh inconclusive, HCV inh 6.31µM
COc1ccc(Cl)cc1NC(=O)CN(C)C(=O)c1sc2ccccc2c1Cl	HCV inh 13µM (no result: MARV entry inh, LASV entry inh)
O=C(Cc1ccccc1)NNc1c2ccccc2nc2ccccc12	MARV entry inh inconclusive, HCMV inh -66.6, HCV inh inconclusive
O=C(CSc1nnnn1C1CC1)Nc1cccc(S(=O)(=O)N2CCCC2)c1	MARV entry inh inconclusive, HCMV inh -74.8
Cc1ccc2nc(N3CCN(C(=O)C4CC4)CC3)sc2c1	none (no result: MARV entry inh, HCV inh)
Cc1ccc(N(CC(=O)NCCc2ccc(F)cc2)S(=O)(=O)c2ccc(Cl)c([N+](=O)[O-])c2)c(C)c1	FMDV inh inconclusive, MARV entry inh inconclusive, LASV entry inh 23µM, HCV inh 10µM
COC(=O)c1ccc(/C=C/c2ccc3cccc(OC)c3n2)cc1	FMDV inh inconclusive
O=C(Nc1sc2c(c1C(=O)O)CCCCC2)c1ccco1	MARV entry inh inconclusive, LASV entry inh inconclusive
COC(=O)[C@@H]1[C@@H](c2ccccc2)[C@H]2C(=O)c3c(OC)cc(OC)cc3O[C@@]12c1ccc(OC)cc1	none (no result: FMDV inh, HCMV inh, LASV entry inh, HCV inh)
O=C(C1CCN(c2nc3ccc(Br)cc3s2)CC1)N1CCC2(CC1)OCCO2	MARV entry inh inconclusive, HCV inh 3.2µM
